Holding throughout (assay): DAPPL (digital affinity profiling via proximity ligation, sequencing); 10 mM Tris-HCl pH 7.5, 50 mM NaCl, 1 mM DTT, 4% glycerol, room temperature, 30 min; GST-TFs on glutathione beads, 16-mer random dsDNA library, 0.1% formaldehyde crosslink after washing; high values mean tight binding
What all share (details): protein: recombinant; tags: N-terminal GST; dsDNA, one strand shown

One test has as its target T1, FLI1 (Homo sapiens, UniProt Q01543 1-452).
T1 sequence: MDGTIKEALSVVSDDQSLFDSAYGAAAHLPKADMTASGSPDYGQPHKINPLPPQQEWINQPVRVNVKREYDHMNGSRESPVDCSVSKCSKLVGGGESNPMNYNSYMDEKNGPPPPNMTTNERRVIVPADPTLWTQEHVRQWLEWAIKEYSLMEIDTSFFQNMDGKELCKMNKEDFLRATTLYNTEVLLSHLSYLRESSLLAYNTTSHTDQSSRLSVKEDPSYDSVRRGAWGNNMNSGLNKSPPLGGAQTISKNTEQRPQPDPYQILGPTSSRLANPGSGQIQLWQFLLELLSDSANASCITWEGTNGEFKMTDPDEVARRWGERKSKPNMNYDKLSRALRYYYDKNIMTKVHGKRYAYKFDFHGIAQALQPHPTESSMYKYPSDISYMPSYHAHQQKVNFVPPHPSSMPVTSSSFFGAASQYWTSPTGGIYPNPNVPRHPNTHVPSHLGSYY
An outline of the steps:
(§1)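 Pools of DNA-barcoded human transcription factors, expressed in yeast as GST fusions on glutathione beads and combined with a tag-only sample, were incubated with 200 nmole of a 16-mer random double-stranded DNA library. Incubation took 30 min at room temperature in Tris/NaCl/DTT/glycerol buffer and was followed by washing, 0.1% formaldehyde crosslinking, proximity ligation (BsaI/T4 ligase, 1 h, 37 °C), PCR amplification and sequencing on an Illumina NextSeq500. Binding signal is the ratio of a hexamer's read frequency for a factor to its frequency for the tag-only sample.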

Another test deals with T2, ELK1 (Homo sapiens, UniProt P19419 1-428).
T2 sequence: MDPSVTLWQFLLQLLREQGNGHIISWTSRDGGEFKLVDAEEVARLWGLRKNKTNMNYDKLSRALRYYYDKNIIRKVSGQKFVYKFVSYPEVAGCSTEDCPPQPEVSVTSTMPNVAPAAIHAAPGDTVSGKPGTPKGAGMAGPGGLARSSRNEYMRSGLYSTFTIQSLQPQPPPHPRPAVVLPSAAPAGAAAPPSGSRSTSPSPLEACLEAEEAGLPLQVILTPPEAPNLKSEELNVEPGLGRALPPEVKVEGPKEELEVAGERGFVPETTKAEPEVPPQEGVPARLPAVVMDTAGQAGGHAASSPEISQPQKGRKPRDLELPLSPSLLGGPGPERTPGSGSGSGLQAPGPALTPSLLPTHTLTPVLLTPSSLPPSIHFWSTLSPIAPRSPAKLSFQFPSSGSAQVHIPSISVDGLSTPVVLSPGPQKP
A digest of the protocol:
as §1

Another test has as its target T3, GABPA (Homo sapiens, UniProt Q06546 1-454).
T3 sequence: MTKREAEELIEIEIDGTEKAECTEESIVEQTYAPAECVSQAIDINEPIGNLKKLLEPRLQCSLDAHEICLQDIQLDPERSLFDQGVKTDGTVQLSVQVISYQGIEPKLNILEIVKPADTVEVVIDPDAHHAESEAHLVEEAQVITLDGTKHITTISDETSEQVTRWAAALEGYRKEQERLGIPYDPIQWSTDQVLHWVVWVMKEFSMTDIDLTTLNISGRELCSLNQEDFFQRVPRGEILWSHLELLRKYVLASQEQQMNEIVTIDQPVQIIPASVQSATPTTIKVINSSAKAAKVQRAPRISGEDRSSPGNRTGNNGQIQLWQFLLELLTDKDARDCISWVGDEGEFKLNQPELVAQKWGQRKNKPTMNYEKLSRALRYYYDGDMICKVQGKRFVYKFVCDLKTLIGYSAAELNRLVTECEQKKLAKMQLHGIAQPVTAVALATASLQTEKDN
A digest of the protocol: as §1

The target in a further test is T4, ERG (Homo sapiens, UniProt P11308 1-479).
T4 sequence: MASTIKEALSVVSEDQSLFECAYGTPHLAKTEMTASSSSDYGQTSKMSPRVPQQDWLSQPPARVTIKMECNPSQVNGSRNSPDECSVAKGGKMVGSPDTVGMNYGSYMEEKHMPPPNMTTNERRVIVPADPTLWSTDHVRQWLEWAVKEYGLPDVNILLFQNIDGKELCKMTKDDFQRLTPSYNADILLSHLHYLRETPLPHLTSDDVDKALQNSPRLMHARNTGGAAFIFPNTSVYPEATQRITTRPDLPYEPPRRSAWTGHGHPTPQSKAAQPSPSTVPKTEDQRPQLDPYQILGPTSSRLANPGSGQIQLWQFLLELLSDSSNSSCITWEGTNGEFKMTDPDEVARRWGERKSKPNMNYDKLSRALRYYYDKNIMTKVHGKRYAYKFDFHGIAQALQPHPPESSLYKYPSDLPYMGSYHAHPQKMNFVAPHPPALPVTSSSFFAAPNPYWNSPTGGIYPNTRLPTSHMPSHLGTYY
A digest of the protocol: as §1

The next test concerns the target ELF1 (Homo sapiens, UniProt P32519 1-619). An outline of the steps: as §1
In another test the target is T5, EHF (Homo sapiens, UniProt Q9NZC4 1-300).
T5 sequence: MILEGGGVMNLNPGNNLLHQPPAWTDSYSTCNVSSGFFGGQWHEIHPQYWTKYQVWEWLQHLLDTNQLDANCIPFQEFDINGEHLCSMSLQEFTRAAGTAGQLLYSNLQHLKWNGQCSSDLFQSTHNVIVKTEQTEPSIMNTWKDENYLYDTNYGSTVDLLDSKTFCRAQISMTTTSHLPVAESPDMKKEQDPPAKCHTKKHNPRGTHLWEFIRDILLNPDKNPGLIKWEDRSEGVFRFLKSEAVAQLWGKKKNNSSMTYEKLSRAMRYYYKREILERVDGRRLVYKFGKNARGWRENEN
An outline of the steps:
as §1

In another test the target is SPI1 (Homo sapiens, UniProt P17947 1-270). An outline of the steps:
as §1

A further test addresses SPIB (Homo sapiens, UniProt Q01892 1-262). An outline of the steps:
as §1

The target in the next test is T6, ELK3 (Homo sapiens, UniProt P41970 1-407).
T6 sequence: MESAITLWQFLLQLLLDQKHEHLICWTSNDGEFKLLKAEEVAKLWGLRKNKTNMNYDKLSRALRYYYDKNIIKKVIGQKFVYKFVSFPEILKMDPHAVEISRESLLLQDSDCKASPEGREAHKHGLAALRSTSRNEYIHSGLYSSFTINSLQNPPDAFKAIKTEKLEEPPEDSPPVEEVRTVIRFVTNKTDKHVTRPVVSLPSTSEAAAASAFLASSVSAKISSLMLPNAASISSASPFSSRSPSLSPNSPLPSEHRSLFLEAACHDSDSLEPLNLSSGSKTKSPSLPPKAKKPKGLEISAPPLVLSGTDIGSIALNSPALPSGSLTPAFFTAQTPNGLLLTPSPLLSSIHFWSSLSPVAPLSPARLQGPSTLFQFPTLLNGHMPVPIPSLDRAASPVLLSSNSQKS
A digest of the protocol:
as §1

Chain of ELF1 (P32519 whole entry): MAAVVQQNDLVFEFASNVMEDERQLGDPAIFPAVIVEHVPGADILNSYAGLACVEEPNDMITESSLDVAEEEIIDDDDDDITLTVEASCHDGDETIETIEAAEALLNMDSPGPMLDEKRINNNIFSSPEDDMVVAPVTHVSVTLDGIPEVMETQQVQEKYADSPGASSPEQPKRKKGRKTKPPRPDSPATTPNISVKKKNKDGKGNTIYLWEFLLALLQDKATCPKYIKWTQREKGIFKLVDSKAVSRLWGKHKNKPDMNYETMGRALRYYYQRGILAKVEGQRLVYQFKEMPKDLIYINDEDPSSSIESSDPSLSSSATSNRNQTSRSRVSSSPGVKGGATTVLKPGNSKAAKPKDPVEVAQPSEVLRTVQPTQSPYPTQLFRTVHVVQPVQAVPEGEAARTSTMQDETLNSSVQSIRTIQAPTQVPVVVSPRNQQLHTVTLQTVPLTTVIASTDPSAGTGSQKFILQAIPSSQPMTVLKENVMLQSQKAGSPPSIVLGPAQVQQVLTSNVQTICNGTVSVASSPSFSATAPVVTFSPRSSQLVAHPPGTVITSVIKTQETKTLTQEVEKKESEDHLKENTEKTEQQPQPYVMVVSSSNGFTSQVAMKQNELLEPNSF
Chain of SPIB (Q01892 whole entry): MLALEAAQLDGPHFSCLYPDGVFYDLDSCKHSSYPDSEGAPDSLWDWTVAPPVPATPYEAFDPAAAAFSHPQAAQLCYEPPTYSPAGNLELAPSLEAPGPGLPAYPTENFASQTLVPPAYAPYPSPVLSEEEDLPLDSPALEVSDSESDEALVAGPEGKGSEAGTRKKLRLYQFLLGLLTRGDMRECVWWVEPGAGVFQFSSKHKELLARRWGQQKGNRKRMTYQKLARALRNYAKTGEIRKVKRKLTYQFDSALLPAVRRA

Take CTGAAG: the binding signal with FLI1 was 1.02 fold enrichment (6-mer frequency, TF over GST control); with ELK1, 1.14 fold enrichment (6-mer frequency, TF over GST control); in the test with GABPA, 1.11 fold enrichment (6-mer frequency, TF over GST control); with ERG, 1.08 fold enrichment (6-mer frequency, TF over GST control); in the test with ELF1, 1.11 fold enrichment (6-mer frequency, TF over GST control); in the test with EHF, 1.02 fold enrichment (6-mer frequency, TF over GST control). In addition, the binding signal with SPI1 is 1.05 fold enrichment (6-mer frequency, TF over GST control); in the test with SPIB, 1.04 fold enrichment (6-mer frequency, TF over GST control); with ELK3, 1.01 fold enrichment (6-mer frequency, TF over GST control).
Turning to TTGGGC, the binding signal with FLI1 was 1.03 fold enrichment (6-mer frequency, TF over GST control); with ELK1, 1.07 fold enrichment (6-mer frequency, TF over GST control); with GABPA, 1.01 fold enrichment (6-mer frequency, TF over GST control); in the test with ERG it was 1.07 fold enrichment (6-mer frequency, TF over GST control); in the test with ELF1 it was 1.03 fold enrichment (6-mer frequency, TF over GST control); in the test with EHF, 1.1 fold enrichment (6-mer frequency, TF over GST control). Moreover, the binding signal in the test with SPI1 was 1.2 fold enrichment (6-mer frequency, TF over GST control); in the test with SPIB, 1.1 fold enrichment (6-mer frequency, TF over GST control); in the test with ELK3, 1.21 fold enrichment (6-mer frequency, TF over GST control).
As to CCCCTT, the binding signal with FLI1 was 1.48 fold enrichment (6-mer frequency, TF over GST control); in the test with ELK1, 1.55 fold enrichment (6-mer frequency, TF over GST control); in the test with GABPA, 1.44 fold enrichment (6-mer frequency, TF over GST control); with ERG it was 1.54 fold enrichment (6-mer frequency, TF over GST control); with ELF1, 1.53 fold enrichment (6-mer frequency, TF over GST control); in the test with EHF it was 1.62 fold enrichment (6-mer frequency, TF over GST control). Further, the binding signal with SPI1 is 2.01 fold enrichment (6-mer frequency, TF over GST control); with SPIB, 1.53 fold enrichment (6-mer frequency, TF over GST control); with ELK3, 1.51 fold enrichment (6-mer frequency, TF over GST control).
With ACACTG, the binding signal with FLI1 is 1.08 fold enrichment (6-mer frequency, TF over GST control); with ELK1 it was 1.13 fold enrichment (6-mer frequency, TF over GST control); with GABPA, 1.13 fold enrichment (6-mer frequency, TF over GST control); in the test with ERG, 1.07 fold enrichment (6-mer frequency, TF over GST control); in the test with ELF1 it was 1.09 fold enrichment (6-mer frequency, TF over GST control); in the test with EHF it was 1.11 fold enrichment (6-mer frequency, TF over GST control). In addition, the binding signal with SPI1 is 1.07 fold enrichment (6-mer frequency, TF over GST control); with SPIB, 1.04 fold enrichment (6-mer frequency, TF over GST control); in the test with ELK3 it was 1.04 fold enrichment (6-mer frequency, TF over GST control).
In the case of CCTCAA, the binding signal in the test with FLI1 was 1.47 fold enrichment (6-mer frequency, TF over GST control); in the test with ELK1, 1.32 fold enrichment (6-mer frequency, TF over GST control); with GABPA, 1.46 fold enrichment (6-mer frequency, TF over GST control); in the test with ERG, 1.26 fold enrichment (6-mer frequency, TF over GST control); in the test with ELF1 it was 1.32 fold enrichment (6-mer frequency, TF over GST control); with EHF it was 1.39 fold enrichment (6-mer frequency, TF over GST control). Further, the binding signal was 1.55 fold enrichment (6-mer frequency, TF over GST control) with SPI1; 1.42 fold enrichment (6-mer frequency, TF over GST control) with SPIB; 1.44 fold enrichment (6-mer frequency, TF over GST control) with ELK3.
Turning to TTCACA, the binding signal in the test with FLI1 was 1.27 fold enrichment (6-mer frequency, TF over GST control); with ELK1 it was 1.17 fold enrichment (6-mer frequency, TF over GST control); with GABPA it was 1.23 fold enrichment (6-mer frequency, TF over GST control); with ERG, 1.18 fold enrichment (6-mer frequency, TF over GST control); with ELF1 it was 1.16 fold enrichment (6-mer frequency, TF over GST control); with EHF it was 1.2 fold enrichment (6-mer frequency, TF over GST control). Also, the binding signal was 1.08 fold enrichment (6-mer frequency, TF over GST control) with SPI1; 1.25 fold enrichment (6-mer frequency, TF over GST control) in the test with SPIB; 1.26 fold enrichment (6-mer frequency, TF over GST control) in the test with ELK3.
Take TTTCTT: the binding signal is 1.42 fold enrichment (6-mer frequency, TF over GST control) with FLI1; 1.3 fold enrichment (6-mer frequency, TF over GST control) in the test with ELK1; 1.42 fold enrichment (6-mer frequency, TF over GST control) in the test with GABPA; 1.37 fold enrichment (6-mer frequency, TF over GST control) with ERG; 1.38 fold enrichment (6-mer frequency, TF over GST control) with ELF1; 1.29 fold enrichment (6-mer frequency, TF over GST control) with EHF. Moreover, the binding signal with SPI1 is 1.37 fold enrichment (6-mer frequency, TF over GST control); with SPIB, 1.24 fold enrichment (6-mer frequency, TF over GST control); with ELK3 it was 1.31 fold enrichment (6-mer frequency, TF over GST control).
TCCACC: the binding signal with FLI1 was 1.22 fold enrichment (6-mer frequency, TF over GST control); with ELK1, 1.18 fold enrichment (6-mer frequency, TF over GST control); with GABPA, 1.21 fold enrichment (6-mer frequency, TF over GST control); with ERG it was 1.19 fold enrichment (6-mer frequency, TF over GST control); in the test with ELF1, 1.2 fold enrichment (6-mer frequency, TF over GST control); in the test with EHF, 1.28 fold enrichment (6-mer frequency, TF over GST control). In addition, the binding signal with SPI1 was 1.19 fold enrichment (6-mer frequency, TF over GST control); in the test with SPIB, 1.3 fold enrichment (6-mer frequency, TF over GST control); with ELK3 it was 1.18 fold enrichment (6-mer frequency, TF over GST control).

The values above are taken from article PMC7862700, “An all-to-all approach to the identification of sequence-specific readers for epigenetic DNA modifications on cytosine”.
